HCV inhibitor = HCV inhibition; Huh7.5.1 HCVcc-Cre infection, luciferase reporter, 44 h; hit rate 3.4% among 340,000; AID 651820; Potency, µM (doses to about 41.8 µM), actives largely listed as inhibitors; active means well fitted inhibition curve with a large enough effect; inconclusive means small, poorly fitted or top-dose-only effect, or another doubt; inactive means no such curve, though single readings can be large or run the other way
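Cells (1,000/well) were plated 4 h before compound, then infected with HCVcc-Cre virus (~0.5 moi). After 44 h further culture, infection was read as luciferase luminescence following a 15 min substrate incubation at room temperature.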
Vaccinia Venus = vaccinia inhibition (Venus reporter) | Vaccinia virus Venus reporter expression, fluorescence | Potency, µM (doses to about 36.5 µM), usual class: inhibitors | hit rate 0.46% among 330,000 | AID 720580; calls by dose curve; tested in A549 cells; further: nearly all actives have a fitted effect of over 30% in size
Marburg entry inh = inhibitors of Marburg virus binding or cell entry; Marburg virus pseudotyped entry inhibition, cell reporter; Potency, µM (doses to about 37.8 µM), usual class: inhibitors; hit rate 1.8% among 300,000; AID 540276; calls by dose curve; tested in HEK293 cells
LASV entry inh = inhibitors of Lassa virus binding or cell entry; Lassa virus pseudotype entry inhibition, cell reporter; Potency, µM (highest dose often 37.9 µM), actives largely listed as inhibitors; hit rate 1.2% among 300,000; AID 540256; calls by dose curve; tested in HEK293 cells; further: nearly all actives have a fitted effect of over 50% in size
VACV mCherry inh = vaccinia inhibition (mCherry reporter). Vaccinia virus mCherry reporter infection, fluorescence. Potency, µM (doses to about 36.5 µM), most hits filed as inhibitors. hit rate 0.63% among 310,000. AID 720579; calls by dose curve; tested in A549 cells; further: nearly all actives have a fitted effect of over 35% in size
Large screens that a line does not name were inactive; ! = not active in a repeat. Compounds with a hit are over-represented: about 4.6% of the library has one in this group of screens.

Cn1cc(/C=C/c2ccnc3ccccc23)c2ccccc21	VACV mCherry inh inconclusive (no result: HCV inhibitor, Marburg entry inh, LASV entry inh)
COc1cc2nc(N(C)C)c(CNCc3nonc3C)cc2c(OC)c1OC	none (no result: HCV inhibitor, Marburg entry inh, LASV entry inh)
COc1ccc(NC(=O)C(CC(C)C)NS(=O)(=O)c2ccc3c(c2)oc(=O)n3C)cc1Cl (stereo not drawn)	LASV entry inh inconclusive (no result: HCV inhibitor)
O=C(N/N=C1\C[C@@H](O)[C@@H](O)[C@@H]2[C@@H]3C(=O)N(c4cccc(Oc5ccccc5)c4)C(=O)[C@@H]3CC[C@H]12)OCc1ccccc1	none (no result: HCV inhibitor, Vaccinia Venus, LASV entry inh, VACV mCherry inh)
O=C(COc1ccccc1Cl)N(Cc1cccs1)C1CCS(=O)(=O)C1 (stereo not drawn)	LASV entry inh 0.5µM
Cc1ccc(-c2nc(CS(=O)CC(=O)NCCN(CC(C)C)CC(C)C)c(C)o2)cc1 (stereo not drawn)	HCV inhibitor 11.2µM!, Marburg entry inh inconclusive (no result: Vaccinia Venus, VACV mCherry inh)
Cc1ccc(Cn2c(=N)c(C(=O)NCc3ccco3)cc3c(=O)n4ccccc4nc32)cc1	HCV inhibitor 11.2µM, Marburg entry inh 12.6µM, LASV entry inh inconclusive
COc1cccc(-n2nnc3c(=O)n(Cc4ccc(Cl)cc4)cnc32)c1	LASV entry inh inconclusive (no result: Vaccinia Venus, VACV mCherry inh)
COc1ccc(NC(=O)c2cc3c(-c4ccc(OC)c(OC)c4)nn(C)c3s2)cc1OC	HCV inhibitor inconclusive, Marburg entry inh 13µM, LASV entry inh 13µM (no result: Vaccinia Venus, VACV mCherry inh)
COC(=O)Cc1ccc2sc(-c3ccccc3)nc2c1	HCV inhibitor inconclusive, Marburg entry inh 8.2µM, LASV entry inh inconclusive
COc1ccc(/C(O)=C2\C(=O)C(=O)N(Cc3ccco3)[C@@H]2c2cccs2)cc1	none (no result: HCV inhibitor, Vaccinia Venus, LASV entry inh, VACV mCherry inh)
O=C(Cc1ccc(OCCc2ccccc2)cc1)NO	none (no result: HCV inhibitor, Marburg entry inh, LASV entry inh)
O=c1c2ccccc2nc(SCc2cn3ccsc3n2)n1-c1ccc(F)cc1	Vaccinia Venus inconclusive, Marburg entry inh inconclusive, LASV entry inh 11.2µM (no result: VACV mCherry inh)
CCc1nnc2c3ccccc3nc(Nc3ccccc3OC)n12	none (no result: HCV inhibitor)
CC(N)C(=O)NC1C2C(=C(O)CC(O)C2O)C(=O)OC1(C)C(Cl)Cl (stereo not drawn)	HCV inhibitor inconclusive, Vaccinia Venus 1µM, Marburg entry inh 0.32µM, LASV entry inh 0.5µM, VACV mCherry inh inconclusive
CCCSc1nsc(NC(=O)Nc2ccc(F)cc2F)n1	HCV inhibitor 10µM (no result: Vaccinia Venus, Marburg entry inh, LASV entry inh, VACV mCherry inh)
O=[N+]([O-])c1ccc(N2CCN(c3cccc(Cl)c3)CC2)cn1	Marburg entry inh 8.9µM, LASV entry inh inconclusive, VACV mCherry inh inconclusive
O=C(N/N=C/c1ccc(OC(F)F)cc1OC(F)F)NC1CCCCC1	HCV inhibitor inconclusive, LASV entry inh 11.2µM
Oc1ccc2c(c1)OCC1(O)Cc3cc(O)c(O)cc3C21 (stereo not drawn)	HCV inhibitor 25µM (no result: Marburg entry inh, LASV entry inh)
COc1c(OC(C)=O)ccc(/C=C/c2ccc3cccc(OCc4ccccc4)c3n2)c1[N+](=O)[O-]	HCV inhibitor 7.1µM, Vaccinia Venus inconclusive, Marburg entry inh inconclusive, LASV entry inh inconclusive
COC(=O)C1CCN(Cc2ccc3c(c2)CN(C(=O)c2ccnn2C)CCO3)CC1	none (no result: HCV inhibitor, Marburg entry inh, LASV entry inh)
O=C(Nc1ccn(Cc2ccccc2F)n1)c1ccc(COc2ccccc2Cl)cc1	HCV inhibitor 15.8µM, Vaccinia Venus inconclusive, Marburg entry inh inconclusive, LASV entry inh inconclusive, VACV mCherry inh inconclusive
C[C@H](CO)N1C[C@H](C)[C@H](CN(C)Cc2ccc(-c3ccccc3)cc2)Oc2ccc(NS(=O)(=O)c3ccccc3)cc2CC1=O	HCV inhibitor inconclusive, Vaccinia Venus 10µM, VACV mCherry inh inconclusive (no result: Marburg entry inh, LASV entry inh)
CC(=O)c1sc2c(c1C)c(=O)n(-c1ccc(Cl)cc1)c(=O)n2Cc1cc(=O)n2cc(Cl)ccc2n1	none (no result: HCV inhibitor)
Cc1ccc(CNc2ncnc3c2nnn3C)cc1	none (no result: HCV inhibitor, Marburg entry inh)
COc1ccc(NC(=O)c2cc(-c3cccnc3)nc3c(C)c(C)ccc23)c(OC)c1	HCV inhibitor 13µM (no result: Vaccinia Venus, VACV mCherry inh)
CCn1c(-c2nonc2N)nc2c(C#CC(C)(C)O)nc(OC(CN)c3ccccc3)cc21 (stereo not drawn)	LASV entry inh 8.88µM (no result: HCV inhibitor, Vaccinia Venus, Marburg entry inh, VACV mCherry inh)
Cn1c(=O)[nH]c(=O)c2c1nc(CN1CCN(c3cccc(Cl)c3)CC1)n2CCCc1ccccc1	none (no result: LASV entry inh)
O=C(COc1ccc(Cl)cc1)N(c1ccc(Cl)cc1)C1CN2CCC1CC2 (stereo not drawn)	HCV inhibitor 25.1µM, Marburg entry inh inconclusive, LASV entry inh inconclusive
CN1CCN(c2nc3cc(C(F)(F)F)ccc3n3cccc23)CC1	HCV inhibitor inconclusive, Marburg entry inh 8.91µM, LASV entry inh inconclusive, VACV mCherry inh inconclusive
Cc1ccc(C(=O)N2CCN(c3ccc([N+](=O)[O-])c(NCc4cccnc4)c3)CC2)cc1	HCV inhibitor 13µM, Vaccinia Venus inconclusive, Marburg entry inh inconclusive, LASV entry inh inconclusive
CCCCC(=O)Nc1cccc(OCc2cc(=O)n3ccccc3n2)c1	none (no result: HCV inhibitor, Marburg entry inh)
CCN(CC)c1ccc(C2Nc3ccccc3-c3cc(C)nn32)cc1 (stereo not drawn)	LASV entry inh inconclusive (no result: HCV inhibitor)
Cc1ccc(-n2c([C@@H]3C[C@H]3c3ccccc3)n[nH]c2=S)cc1	none
C=CCNc1sc(C(=O)c2ccccc2)c(N)c1-c1nc2ccccc2s1	Vaccinia Venus inconclusive, Marburg entry inh inconclusive, LASV entry inh inconclusive
CCN1CCN(CCNC(=O)c2ccc(/C=C3/Sc4ccccc4N(Cc4cccc(Cl)c4)C3=O)cc2)CC1	HCV inhibitor 11µM, Vaccinia Venus inconclusive, Marburg entry inh inconclusive, LASV entry inh inconclusive
CC(C)=CCc1c(-c2ccc(O)cc2O)oc2c3c(cc(O)c2c1=O)OC(C)(C)C=C3	HCV inhibitor inconclusive (no result: Marburg entry inh, LASV entry inh)
CCOc1ccc(NC(=O)CSc2cn(CC(=O)N3CCCCCC3)c3ccccc23)cc1	none (no result: HCV inhibitor, Marburg entry inh)
Cc1oc(C(C)(C)C)cc1C(=O)NCc1ccc2c(c1)OCO2	none
CCOc1ccc(OCCSc2ccc(S(=O)(=O)N3CCN(C)CC3)cn2)cc1	HCV inhibitor 11µM (no result: Vaccinia Venus, Marburg entry inh, LASV entry inh, VACV mCherry inh)
CC(=O)c1ccc(NC(=O)CSc2nnc(-c3ccncc3)n2-c2ccccc2)cc1	none (no result: HCV inhibitor, Marburg entry inh)
O=C(CN1C(=O)/C(=C\c2cccc(Br)c2)Oc2ccccc21)NCCCN1CCOCC1	HCV inhibitor 6.3µM (no result: Marburg entry inh, LASV entry inh)
Cn1c(=O)cc(SCC(=O)N2CCN(c3ccc(F)cc3)CC2)c2ccc(Cl)cc21	none (no result: HCV inhibitor)
CCCn1cnc2c(SCc3ccccc3Cl)nc(N)nc21	Marburg entry inh 7.08µM, LASV entry inh 11.2µM
Cc1ccc2nc(/C(C#N)=C/c3cccc(Br)c3)[nH]c2c1	Marburg entry inh inconclusive (no result: HCV inhibitor)
Cc1cc2nc(-c3ccc(SCC(=O)N4CCc5ccccc54)nc3)[nH]c2cc1C	HCV inhibitor 5µM, Marburg entry inh inconclusive, LASV entry inh inconclusive
O=C1C(=O)c2ccccc2C(O)=C1CC=C(Cl)Cl	Marburg entry inh inconclusive, LASV entry inh 3.16µM, VACV mCherry inh inconclusive
COc1ccccc1NC(=O)COc1ccc(Br)cc1CNC1CCCC1	HCV inhibitor inconclusive, Marburg entry inh 5.62µM (no result: LASV entry inh)
Cc1ccc2nc(/C(C#N)=C/c3ccc(O)c(O)c3)[nH]c2c1	HCV inhibitor inconclusive, Marburg entry inh inconclusive, LASV entry inh inconclusive, VACV mCherry inh 5.62µM
O=C(CN1C(=O)CCSc2ccc(S(=O)(=O)N3CCCC3)cc21)Nc1cccc(Cl)c1	none (no result: HCV inhibitor, Marburg entry inh)
C#CCOCCOCCOCCNc1nc(N2CCN(C(=O)CCCCCCCCCCNC(=O)Cn3cc(C[C@@H](C)O)nn3)CC2)nc(N2CCN(C(=O)CCCCCCCCCCNC(=O)[C@H](CCCCN)n3cc(C[C@@H](C)CC)nn3)CC2)n1	HCV inhibitor inconclusive, Vaccinia Venus 10µM, VACV mCherry inh inconclusive (no result: Marburg entry inh, LASV entry inh)
COc1ccc(CN2CCN(C(C)=O)CC2)cc1OC1CCN(C(=O)c2ccc3ccccc3n2)CC1	none (no result: HCV inhibitor, Marburg entry inh, LASV entry inh)
Cn1nc(C(C)(C)C)cc1C(=O)NCc1ccc2c(c1)OCO2	HCV inhibitor 1µM (no result: Vaccinia Venus, Marburg entry inh, LASV entry inh, VACV mCherry inh)
O=C(c1cccc([N+](=O)[O-])c1)N1c2nc(-c3ccco3)nn2C2(CCCCC2)[C@@H]2CCCC[C@@H]21	none (no result: HCV inhibitor)

Screening results as filed in PubChem.
